Common to all, as to assay: NCI-60 one-dose screen, 48 h (100 = growth as untreated, 0 = no growth, -100 = all killed)
What all share (details): 10 µM unless noted

Assay [1] concerns HCT-15 colon.
The test system of assay [2] is HT29 colon.
The test system of assay [3] is SNB-75 CNS.
The subject of assay [4] is SNB-19 CNS.
The test system of assay [5] is U251 CNS.
Assay [6] relates to SK-MEL-5 melanoma.
The subject of assay [7] is UACC-62 melanoma.
The subject of assay [8] is LOX IMVI melanoma.
Assay [9] concerns SK-MEL-28 melanoma.
Assay [10] relates to SK-MEL-2 melanoma.
Assay [11] has as its system EKVX NSCLC.
Assay [12] deals with SN12C renal.
Assay [13] has as its system UO-31 renal.
Assay [14] has as its system TK-10 renal.
The subject of assay [15] is ACHN renal.
The subject of assay [16] is A498 renal.
Assay [17] concerns CCRF-CEM leukemia.
Assay [18] relates to MOLT-4 leukemia.
The test system of assay [19] is SR leukemia.

The text below walks through data of PubChem BioAssay (NCI).

Structures are written as SMILES. The panel holds about 83,000 compounds, 20% with a hit somewhere; the sample as a whole holds those more often.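 For each line, cells grew in 96-well plates with the test compound present at a single concentration for 48 hours.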 A number with no mark means an inactive call. Calls of active or inactive are those of the source. The calls were made as follows: active = growth percent below 10; inactive = the rest.

In the case of `CC[C@]12C=CCN3CC[C@@]4(c5ccc(OC)cc5N(C)[C@H]4[C@@](O)(C(=O)OC)[C@@H]1OC(=O)CCC(=O)O[C@H]1CC[C@H]4[C@@H]5CC[C@H]6CC(=O)CC[C@]6(C)[C@H]5CC[C@]14C)[C@@H]32`, the growth was 15.1% in [1]; -2.17% (active) in [2]; 41.9% in assay [3]; 37.5% in assay [4]; 18.1% in assay [5]; 7.1% (active) in assay [6]. Further, the growth in assay [7] was 29.3%; in assay [8], 27.9%; in [9], 46.5%; in [10], 8.52% (active); in assay [11], 21.2%; in [12] it was 24.8%. Moreover, the growth in [13] was 13.3%; in assay [14], 21.2%; in assay [15], 19.1%; in assay [16], 12.3%; in assay [17] it was 7.55% (active); in [18] it was 1.58% (active). Further, in assay [19], the growth is -10.4% (active).

For `Nc1cccc(C(=O)Nc2ccc3c(O)c(N=Nc4ccc(N=Nc5ccc(S(=O)(=O)O)cc5)cc4)c(S(=O)(=O)O)cc3c2)c1`, the growth was 108% in assay [1]; 99.1% in assay [2]; 87.9% in [3]; 106% in assay [4]; 109% in assay [5]; 104% in [6]. The growth was 97.4% in assay [7]; 101% in assay [8]; 107% in assay [9]; 108% in assay [10]; 103% in [11]; 106% in assay [12]. Further, the growth in assay [13] was 90.2%; in assay [14], 101%; in assay [15], 105%; in assay [16], 105%; in assay [17], 96.6%; in assay [18] it was 84.6%. In assay [19], the growth was 77.4%.

In the case of `Cc1nc2sc(C(=O)Nc3cccc4ccccc34)c(N)c2cc1C(C)O` (stereo not given), the growth in assay [1] was 14.4%; in assay [2] it was 4.82% (active); in assay [3] it was 29%; in assay [4] it was 34%; in assay [5], 25.4%; in assay [6], 8.93% (active). The growth in assay [7] is 36%; in [8] it was 26.9%; in assay [9], 66.9%; in assay [10] it was 36.5%; in assay [11] it was 36.7%; in [12], 36%. Further, the growth in assay [13] was 48.6%; in [14] it was 75.2%; in assay [15] it was 42.8%; in [16], 24.2%; in [18], 13.3%; in assay [19], 12.3%.

For the compound `O=C(C[n+]1cccc2cc(Cl)ccc21)c1ccc2c(c1)CCCC2`, the growth in assay [1] was 95.5%; in [2], 5.56% (active); in assay [3], 19.8%; in assay [4], 23.2%; in assay [5], -28.9% (active); in [6] it was -29% (active). Further, the growth in assay [7] was 17.3%; in [8], 11.9%; in assay [9], 19.8%; in assay [10], 28.3%; in assay [11], 44.7%; in assay [12], 10.1%. Moreover, the growth in assay [13] is 91.4%; in [14], 62%; in [15] it was 86.2%; in assay [16], 74%; in assay [17] it was 16%; in assay [18], 1.84% (active). In addition, the growth in assay [19] was 19%.

Consider `COc1c(O)cc2oc3cc(O[C@@H]4OC(C)[C@@H](O)[C@H](O)C4O)c(CC=C(C)C)c(O)c3c(=O)c2c1CC=C(C)C` (stereo not given in full), for which the growth in assay [1] was 85.1%; in assay [2] it was 84.3%; in assay [3] it was 88.9%; in assay [4], 102%; in assay [5] it was 86.6%; in [6], 91%. In addition, the growth in assay [7] is 96.9%; in assay [8], 89.3%; in [9] it was 105%; in assay [10], 90.5%; in [11], 82%; in [12], 99.7%. Also, the growth in [13] is 80.3%; in assay [15], 102%; in assay [16], 67.9%; in assay [17], 83.5%; in assay [18], 65.1%; in assay [19], 103%.

In the case of `C=C1C(=O)O[C@H]2[C@H]1CC/C(C=Nc1c(N)cc(F)cc1Br)=C\CC[C@@]1(C)O[C@@H]21`, the growth in assay [1] is 30.6%; in [2] it was 36.4%; in [3], 91.2%; in assay [4], 76.7%; in assay [5], 87.3%; in assay [6], 96.9%. Moreover, the growth was 90.1% in assay [7]; 66.2% in assay [8]; 80% in assay [9]; 86.7% in [10]; 75.2% in assay [11]; 76.1% in [12]. Moreover, the growth in assay [13] was 53.5%; in [14] it was 81.7%; in assay [15], 63.4%; in assay [16] it was 119%; in assay [17], 7.71% (active); in [18], 45.9%. In assay [19], the growth is 21.3%.

As to `COc1ccc(-n2nc(C(=O)NCC(=O)O)nc2-c2ccccc2)cc1`, the growth in assay [1] was 113%; in assay [2] it was 98.7%; in assay [3] it was 103%; in assay [4] it was 100%; in assay [5], 107%; in assay [6] it was 100%. The growth in [7] is 102%; in assay [8], 94.1%; in assay [9], 108%; in [10], 99.8%; in [11], 108%; in [12], 105%. Also, the growth in assay [13] was 87.5%; in assay [14], 94.1%; in assay [15] it was 108%; in assay [16], 113%; in assay [17], 102%; in assay [18], 100%. Further, the growth in assay [19] was 102%.

As for `CC[C@H](Nc1ncnc2nc[nH]c12)c1nc2cccc(CC(=O)c3ccc(C(=O)NO)cc3)c2c(=O)n1-c1ccccc1`, the growth in [1] was 102%; in [2], 82%; in assay [3], 56.3%; in assay [4], 93.2%; in [5], 89.3%; in assay [6], 96.6%. Also, the growth in [7] is 79.9%; in assay [8], 91.7%; in [9], 90.2%; in [10], 77.5%; in assay [11] it was 90.6%; in assay [12], 84%. Also, the growth in assay [13] was 87.4%; in assay [14] it was 88.1%; in assay [15], 102%; in assay [16], 74%; in assay [17], 90.1%; in assay [18], 66.8%. In assay [19], the growth was 67.6%.
